The results in this text go back to PubChem BioAssay (EPA / NIEHS).

Assay [1] deals with Paired box protein Pax-6 (Homo sapiens) (UniProt P26367). Description: ATG_Pax6_CIS: Attagene CIS-FACTORIAL HepG2 Assay for human Paired Box 6 (PAX6) (AID 2282956). The following applies: HepG2 CIS-FACTORIAL PAX6 reporter transcription, RNA readout; actives raise or lower the signal. Put shortly:
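DMSO-referenced bidirectional fits of reporter mRNA fluorescence; HepG2 with transient cis-promoter MRTUs, 24 h post-dose, RT-PCR plus capillary electrophoresis detection.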

Assay [2] can be described thus: ATG_PXRE_CIS: Attagene CIS-FACTORIAL HepG2 Assay for human Pregnane X Receptor Element (PXRE) (AID 2282957). The settings on record: HepG2 Attagene CIS-FACTORIAL PXRE reporter, mRNA; actives raise or lower the signal. A digest of the protocol:
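Endogenous transcription factor activity in HepG2 was gauged through induction of reporter mRNA driven by a cis-regulating promoter element, sampled 24 h post-treatment. Activity was fitted in both directions against DMSO negative control.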

Assay [3] can be described thus: ATG_Sox_CIS: Attagene CIS-FACTORIAL HepG2 Assay for human SRY-box transcription factor (SOX) (AID 2282960). The following applies: HepG2 Attagene cis-factorial SOX reporter, mRNA; actives raise or lower the signal. A digest of the protocol: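 HepG2, cis reporter units, 24 h exposure. Reporter mRNA: RT-PCR → FAM labelling → HpaI → CE fluorescence. Bidirectional fit vs DMSO.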

Assay [4] is described as follows: ATG_SREBP_CIS: Attagene CIS-FACTORIAL HepG2 Assay for human Sterol Regulatory Element Binding (SREBP) (AID 2282962). The settings on record: HepG2 Attagene cis-factorial SREBP reporter, mRNA; actives raise or lower the signal. A digest of the protocol: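 In this cis-format assay, HepG2 liver cells express reporters controlled by promoter elements responsive to native transcription factors. Exposure lasts 24 h; reporter mRNA fluorescence from capillary electrophoresis gives the signal, fitted bidirectionally against DMSO.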

Assay [5] can be described thus: ATG_TA_CIS: Attagene CIS-FACTORIAL HepG2 Assay for human TA Basal Promoter (AID 2282964). The following applies: HepG2 Attagene CIS-factorial TA basal promoter reporter; actives raise or lower the signal. Put shortly:
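Read-out: fluorescent reporter-transcript fragments resolved by capillary electrophoresis after RT-PCR and HpaI digestion. Source: HepG2 cells carrying transiently transfected multi-reporter cis constructs, treated 24 h. Endpoint fitted bidirectionally relative to DMSO.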

Assay [6] in a line: ATG_TCF_b_cat_CIS: Attagene CIS-FACTORIAL HepG2 Assay for human T-Cell-Factor with beta-catenin (TCF/b-cat) (AID 2282965). The settings on record: HepG2 TCF/beta-catenin cis-reporter transcription, actives raise or lower the signal. Put shortly: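 Endogenous transcription factor activity is captured through cis-promoter reporter constructs transiently introduced into human HepG2 liver cells. Induced reporter mRNA is measured after 24 h and fitted bidirectionally relative to DMSO.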

A short description of assay [7]: ATG_TAL_CIS: Attagene CIS-FACTORIAL HepG2 Assay for human TAL Basal Promoter (AID 2282966).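 Also: background control endpoint measuring basal TAL promoter reporter mRNA not a specific factor.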 The settings on record: HepG2 Attagene cis-factorial TAL promoter reporter; actives raise or lower the signal. A digest of the protocol:
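Endogenous transcription-factor activity is sensed in HepG2 cells through transfected cis-promoter reporter constructs. After 24 h dosing, reporter transcripts are quantified by RT-PCR and capillary electrophoresis. Gain or loss of signal is fitted relative to DMSO.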

A short description of assay [8]: ATG_TGFb_CIS: Attagene CIS-FACTORIAL HepG2 Assay for human Transforming Growth Factor (TGF) (AID 2282967). The following applies: HepG2 Attagene CIS TGFb reporter, mRNA transcription; actives raise or lower the signal. A digest of the protocol:
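Transient MRTU transfection of HepG2 (FuGene 6). Dose 24 h. TriZol RNA, oligo(dT) RT, PCR, 6-FAM primer extension, HpaI cut, CE. Bidirectional fit, DMSO = baseline.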

In assay [9] the target is Estrogen receptor (Homo sapiens) (UniProt P03372). Description: ATG_ERa_TRANS: Attagene TRANS-FACTORIAL HepG2 Assay for human Estrogen Receptor alpha (ERa) (AID 2282970; active = hit-call score of the fitted dose curve at least 0.9, where 1 is the maximum). The following applies: HepG2 Attagene TRANS ERa GAL4 reporter, mRNA. Put shortly: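 Transfected HepG2 cells carrying GAL4-UAS-driven reporter units were dosed for 24 hours. Total RNA was reverse-transcribed, reporter sequences PCR-amplified, FAM-labelled, HpaI-digested and resolved by capillary electrophoresis. Increases over DMSO control defined activity.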
Sequence of Estrogen receptor (Homo sapiens) (P03372 whole entry, looked up, the tested form may be a part): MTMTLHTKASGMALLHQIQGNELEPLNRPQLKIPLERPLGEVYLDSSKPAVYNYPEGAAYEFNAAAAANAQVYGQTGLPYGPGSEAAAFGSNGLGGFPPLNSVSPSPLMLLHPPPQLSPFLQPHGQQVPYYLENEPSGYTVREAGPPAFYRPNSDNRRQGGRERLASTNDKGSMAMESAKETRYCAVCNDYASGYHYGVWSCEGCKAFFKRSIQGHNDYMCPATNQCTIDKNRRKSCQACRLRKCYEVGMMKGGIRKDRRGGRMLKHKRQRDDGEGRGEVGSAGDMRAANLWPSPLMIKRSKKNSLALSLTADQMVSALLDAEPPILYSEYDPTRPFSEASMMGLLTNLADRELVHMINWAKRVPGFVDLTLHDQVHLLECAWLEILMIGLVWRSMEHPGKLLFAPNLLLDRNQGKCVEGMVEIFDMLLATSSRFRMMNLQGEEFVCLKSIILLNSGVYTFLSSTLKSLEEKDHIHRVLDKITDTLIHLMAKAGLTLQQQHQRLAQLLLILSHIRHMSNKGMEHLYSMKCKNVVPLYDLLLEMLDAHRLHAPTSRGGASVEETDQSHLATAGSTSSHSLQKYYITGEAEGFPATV

For assay [10], the target named is X-box-binding protein 1 (Homo sapiens) (UniProt P17861). Description: ATG_Xbp1_CIS: Attagene CIS-FACTORIAL HepG2 Assay for human X-box Binding Protein 1 (XBP1) (AID 2282972). The following applies: HepG2 XBP1 cis-element reporter, Attagene multiplex; actives raise or lower the signal. Put shortly: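 Changes in reporter transcript abundance, read by RT-PCR and capillary electrophoresis, reflect endogenous transcription factor activity. Transfected HepG2 cells received compound for 24 hours; DMSO defined baseline for bidirectional analysis.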
Sequence of X-box-binding protein 1 (Homo sapiens) (P17861 whole entry, looked up): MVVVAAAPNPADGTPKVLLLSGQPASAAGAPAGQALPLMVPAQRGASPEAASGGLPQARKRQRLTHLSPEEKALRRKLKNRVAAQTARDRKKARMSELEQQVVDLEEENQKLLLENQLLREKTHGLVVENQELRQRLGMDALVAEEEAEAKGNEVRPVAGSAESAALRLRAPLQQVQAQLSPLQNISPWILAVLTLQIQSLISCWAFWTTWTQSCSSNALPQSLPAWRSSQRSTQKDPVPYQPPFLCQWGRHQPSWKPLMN

Assay [11] is described as follows: ATG_GAL4_TRANS: Attagene TRANS-FACTORIAL HepG2 Assay for GAL4 (Internal Marker) (AID 2282976; active = hit-call score of the fitted dose curve at least 0.9, where 1 is the maximum). The following applies: HepG2 Attagene TRANS GAL4 internal marker reporter. Put shortly:
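Fluorescence from capillary electrophoresis of labelled RT-PCR products quantifies reporter mRNA induction after 24 h dosing of HepG2 cells carrying transfected GAL4-UAS reporter transcription units. Vehicle DMSO serves as baseline.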

A short description of assay [12]: ATG_PPRE_CIS: Attagene CIS-FACTORIAL HepG2 Assay for human Peroxisome Proliferator-activated Response Element (PPRE) (AID 2282958). The following applies: HepG2 PPRE cis-element reporter, Attagene transcription factor profiling; actives raise or lower the signal. Put shortly: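 PPRE activity in HepG2: transient cis-reporter transfection, 24 h compound incubation, reporter mRNA by RT-PCR and CE fluorescence; gain/loss fitted against DMSO.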

Assay [13] concerns the target Transcription factor Sp1 (Homo sapiens) (UniProt P08047). Description: ATG_Sp1_CIS: Attagene CIS-FACTORIAL HepG2 Assay for human Specificity Protein 1 (Sp1) (AID 2282961). The following applies: HepG2 Sp1 cis-reporter transcription, actives raise or lower the signal. Put shortly: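 Liver-derived HepG2 cells, cis-element reporter library, 24 h treatment; RNA isolated, cDNA amplified with reporter-specific primers, FAM-labeled fragments sized on capillary analyzer. DMSO baseline, bidirectional curve fit.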

The target of assay [14] is Signal transducer and activator of transcription 3 (Homo sapiens) (UniProt P40763). The assay is described as follows: ATG_STAT3_CIS: Attagene CIS-FACTORIAL HepG2 Assay for human Signal Transducer and Activator of Transcription 3 (STAT3) (AID 2282963). The following applies: HepG2, Attagene cis-factorial STAT3 reporter transcription; actives raise or lower the signal. Put shortly:
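Cis-factorial format: endogenous transcription factors in HepG2 drive transfected reporter units. After 24 h treatment, reporter RNA was reverse-transcribed, amplified, FAM-labelled and HpaI-digested before CE analysis; activity scored in both directions against DMSO.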

A short description of assay [15]: ATG_VDRE_CIS: Attagene CIS-FACTORIAL HepG2 Assay for human Vitamin D Receptor Element (VDRE) (AID 2282968). The following applies: HepG2 VDRE cis-reporter transcription, actives raise or lower the signal. Put shortly:
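Measures endogenous factor activity through cis-element-driven reporter transcripts in transiently transfected HepG2. Cells are treated 24 h; reporter mRNA is quantified by RT-PCR and capillary electrophoresis; fitting is bidirectional.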

Assay [16] is described as follows: ATG_M_19_TRANS: Attagene TRANS-FACTORIAL HepG2 Assay for M19 Transcription Factor (Internal Marker) (AID 2282974; active = hit-call score of the fitted dose curve at least 0.9, where 1 is the maximum). The settings on record: HepG2 Attagene TRANS-FACTORIAL M19 internal marker reporter. A digest of the protocol: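 Transfected HepG2 (GAL4-UAS MRTUs), 24 h compound, TriZol RNA, DNase-treated RT, reporter PCR, FAM label, HpaI digest, CE fluorescence; gain vs DMSO.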

Assay [17] is described as follows: ATG_RORE_CIS: Attagene CIS-FACTORIAL HepG2 Assay for human RAR-related Orphan Receptor Element (RORE) (AID 2282959). The following applies: HepG2 Attagene cis-factorial RORE reporter, mRNA; actives raise or lower the signal. A digest of the protocol:
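A 24-hour exposure of transfected HepG2 hepatoma cells precedes RNA isolation and reporter RT-PCR. Labeled products are digested with HpaI and resolved by capillary electrophoresis, with gain or loss of signal scored relative to DMSO.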

Inconclusive results are not listed. Active and inactive are the calls of the source. The calls were made as follows, unless noted: active = hit-call score of the fitted dose curve at least 0.9, where 1 is the maximum; inactive = score below 0.9.

Sequence of Signal transducer and activator of transcription 3 (Homo sapiens) (P40763 whole entry, looked up): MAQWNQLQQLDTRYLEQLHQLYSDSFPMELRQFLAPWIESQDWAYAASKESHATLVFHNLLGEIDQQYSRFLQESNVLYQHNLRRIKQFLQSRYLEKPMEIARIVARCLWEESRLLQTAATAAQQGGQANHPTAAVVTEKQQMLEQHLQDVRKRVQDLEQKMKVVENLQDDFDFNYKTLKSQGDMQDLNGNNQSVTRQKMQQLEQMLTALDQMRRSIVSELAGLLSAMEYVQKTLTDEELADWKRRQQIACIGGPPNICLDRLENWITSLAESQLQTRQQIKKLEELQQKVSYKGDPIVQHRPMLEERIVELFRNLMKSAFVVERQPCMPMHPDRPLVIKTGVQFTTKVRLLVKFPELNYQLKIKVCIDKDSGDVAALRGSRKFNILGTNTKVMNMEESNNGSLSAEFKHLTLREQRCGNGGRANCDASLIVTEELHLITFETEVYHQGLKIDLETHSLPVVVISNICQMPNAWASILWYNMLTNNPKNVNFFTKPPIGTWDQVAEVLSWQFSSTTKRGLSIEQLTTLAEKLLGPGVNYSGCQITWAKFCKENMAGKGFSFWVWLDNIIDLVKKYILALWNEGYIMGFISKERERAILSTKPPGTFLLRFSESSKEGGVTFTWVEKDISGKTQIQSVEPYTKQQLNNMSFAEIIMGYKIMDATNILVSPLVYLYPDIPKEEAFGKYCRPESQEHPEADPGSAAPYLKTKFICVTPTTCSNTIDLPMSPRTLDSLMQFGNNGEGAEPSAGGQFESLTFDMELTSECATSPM
Sequence of Paired box protein Pax-6 (Homo sapiens) (P26367 whole entry, looked up): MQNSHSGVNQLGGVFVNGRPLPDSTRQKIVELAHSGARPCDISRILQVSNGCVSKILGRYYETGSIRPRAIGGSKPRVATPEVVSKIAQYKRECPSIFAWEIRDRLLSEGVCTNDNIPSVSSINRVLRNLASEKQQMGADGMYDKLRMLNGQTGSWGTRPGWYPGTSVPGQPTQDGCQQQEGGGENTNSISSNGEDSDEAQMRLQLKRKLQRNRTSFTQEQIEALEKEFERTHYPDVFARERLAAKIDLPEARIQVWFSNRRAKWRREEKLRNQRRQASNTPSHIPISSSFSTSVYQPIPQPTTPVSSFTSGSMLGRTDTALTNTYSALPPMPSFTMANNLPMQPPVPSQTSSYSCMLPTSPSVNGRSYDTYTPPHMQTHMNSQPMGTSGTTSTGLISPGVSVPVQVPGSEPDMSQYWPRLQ
Sequence of Transcription factor Sp1 (Homo sapiens) (P08047 whole entry, looked up, the tested form may be a part): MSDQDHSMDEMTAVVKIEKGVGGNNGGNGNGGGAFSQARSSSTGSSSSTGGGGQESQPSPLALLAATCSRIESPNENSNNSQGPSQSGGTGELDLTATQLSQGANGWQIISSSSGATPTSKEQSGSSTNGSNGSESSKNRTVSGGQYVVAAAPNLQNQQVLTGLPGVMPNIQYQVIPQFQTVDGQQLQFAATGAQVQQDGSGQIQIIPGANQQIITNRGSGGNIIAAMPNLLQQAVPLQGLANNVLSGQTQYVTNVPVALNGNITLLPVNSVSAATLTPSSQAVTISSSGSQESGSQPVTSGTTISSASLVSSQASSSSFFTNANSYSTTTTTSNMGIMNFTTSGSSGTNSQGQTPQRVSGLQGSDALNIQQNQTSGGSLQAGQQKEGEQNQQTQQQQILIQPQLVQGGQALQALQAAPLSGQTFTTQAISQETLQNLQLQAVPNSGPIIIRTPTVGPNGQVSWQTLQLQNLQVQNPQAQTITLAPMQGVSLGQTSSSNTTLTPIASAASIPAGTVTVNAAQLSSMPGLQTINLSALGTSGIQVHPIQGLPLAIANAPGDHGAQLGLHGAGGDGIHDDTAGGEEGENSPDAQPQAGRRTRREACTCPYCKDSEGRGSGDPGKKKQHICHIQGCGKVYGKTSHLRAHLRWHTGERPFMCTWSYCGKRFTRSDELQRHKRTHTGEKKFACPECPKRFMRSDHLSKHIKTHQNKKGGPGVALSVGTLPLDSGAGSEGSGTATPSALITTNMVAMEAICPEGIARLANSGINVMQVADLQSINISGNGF

A word on the AC50: it is the concentration at which the activity in the assay is half-maximal. As to `Cc1ccc(C)c(OCCCC(C)(C)C(=O)O)c1`, the call in [1], in assay [3], in [4], in assay [5], in [6] and in assay [7] was inactive. Besides, the call in [8], in assay [10] and in assay [11] was inactive. Moreover, the AC50 in assay [2] is 22.5 µM (active); in assay [9], 20.2 µM (active).

Consider `Nc1ccnc(=O)[nH]1`, for which the compound was called inactive in assay [1], in [12], in assay [3], in assay [13], in assay [4] and in assay [14]. Besides, the result in [5], in assay [6], in assay [7], in [8], in [15] and in assay [9] was inactive. Besides, the call in [10] and in assay [16] was inactive.

Consider `CCCCCCCC(=O)OCC(COC(=O)CCCCCCC)OC(=O)CCCCCCC`, for which the outcome in assay [1], in assay [2], in assay [17], in assay [3], in [4] and in assay [5] was inactive. The compound was called inactive in assay [6], in assay [7], in [8], in assay [15], in assay [9] and in [10]. The compound was classed as inactive in assay [11].

As to `CCCCNS(=O)(=O)c1ccccc1`, the call in [1], in [3], in assay [4], in assay [5], in [6] and in assay [7] was inactive. For the same compound, the outcome in [8], in [15], in assay [9], in assay [10] and in assay [16] was inactive. For the same compound, the AC50 in assay [2] was 26.7 µM (active).

With `CC(=O)OCc1ccccc1`, the result in assay [1], in assay [2], in [3], in [13], in [4] and in assay [14] was inactive. Moreover, the compound was classed as inactive in [5], in [6], in [7], in [8], in assay [15] and in [9]. The outcome in assay [10], in [16] and in assay [11] was inactive.

As to `C/C=C/C=C/CCCCCCCO`, the AC50 in [1] is 76 µM (active); in assay [2], 25.5 µM (active); in assay [5] it was 100 µM (active); in assay [15], 22.7 µM (active). The compound was classed as inactive in assay [3], in [13], in assay [4], in [6], in [7] and in assay [8]. Further, the result in assay [10] was inactive.

With `CCN1CN(CC)CN(CC)C1`, the call in [1], in [17], in [4], in [14], in [7] and in assay [9] was inactive. In [16], the call was inactive. For the same compound, the AC50 in assay [2] is 119 µM (active); in assay [3], 138 µM (active); in assay [13] it was 163 µM (active); in assay [6] it was 132 µM (active); in assay [10], 162 µM (active).

Turning to `CCC(C)N` (stereo not given), the compound was classed as inactive in [1], in assay [17], in [3], in [13], in [4] and in assay [14]. Moreover, the call in assay [5], in assay [6], in assay [7], in assay [15] and in assay [10] was inactive. Moreover, in assay [2], the AC50 was 47.5 µM (active).

In the case of `CCCCCCCCCCCC(C)=O`, the compound was called inactive in assay [1], in [17], in assay [3], in [14], in assay [5] and in assay [15]. In addition, the compound was classed as inactive in assay [10], in [16] and in [11]. For the same compound, the AC50 in assay [12] was 159 µM (active); in assay [13], 154 µM (active); in [4], 141 µM (active); in assay [6] it was 161 µM (active); in [7], 178 µM (active); in [8] it was 166 µM (active). In addition, the AC50 in assay [9] was 11.6 µM (active).

`CCCCCCCCCCCCc1ccc(O)cc1`: the outcome in assay [1], in assay [17], in assay [3], in assay [4], in [14] and in [6] was inactive. For the same compound, the call in [7], in assay [8], in [15], in assay [10], in assay [16] and in [11] was inactive. Also, the figures for the AC50 in assay [2] and in assay [9] were 1.53 µM (active) and 0.0847 µM (active), respectively.
